Among the data in paper PMC6212833 are B-score values, retold here.

Whole data set: some 2,000 compounds, median “B-score” near -0.0024, cut for the highest 2% near 4. The sample holds the highest values, similar compounds and a random draw of the others, so the mix is not that of the screen.

The assay deals with Balamuthia mandrillaris (ATCC PRA-291) trophozoites, axenic culture. In words: primary screen, b score. To be noted: 20 µM. The method in brief:
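Trophozoites (3,000/well) in axenic medium exposed to library drugs at 20 µM in 0.2% DMSO for 72 h; viability by CellTiter Glo luminescence at 2, 4 and 8 h. Controls: vehicle and freeze-thaw amoeba lysate; B-score corrects row, column and edge effects.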
Compound `C[N+](C)(C)CCOP(=O)([O-])OP(=O)(O)OC[C@H]1O[C@@H](n2ccc(N)nc2=O)[C@H](O)[C@@H]1O` yielded a B-score of -1.73.
Next, `CN(C)c1ccc(C(=C2C=CC(=[N+](C)C)C=C2)c2ccc(N(C)C)cc2)cc1`: 9.22; `O=C(OOC(=O)c1ccccc1)c1ccccc1`: -0.0136.
Consider `CC(C)(C)CC(C)(C)c1cc(Cc2cc(C(C)(C)CC(C)(C)C)cc(-n3nc4ccccc4n3)c2O)c(O)c(-n2nc3ccccc3n2)c1`, for which the B-score is -1.88.
`Cc1ccc(-c2ncc(Cl)cc2-c2ccc(S(C)(=O)=O)cc2)cn1` yielded a B-score of 2.78.
On to `Cc1nc2n(c(=O)c1CCN1CCC(c3noc4cc(F)ccc34)CC1)CCC[C@H]2O`, for which the B-score came out at 0.893.
Under `OCC(S)CS` (stereo not drawn) stands 8.18; under `CC(O)Cn1cnc2c1c(=O)n(C)c(=O)n2C` (stereo not drawn), -3.33.
Next, `NS(=O)(=O)c1cc(C2(O)NC(=O)c3ccccc32)ccc1Cl` (stereo not drawn): 0.358; `O[C@H]1[C@H](O)[C@@H](O)[C@H](O)[C@@H](O)[C@H]1O`: -1.95; `CC(C)/N=C(N)/N=C(\N)Nc1ccc(Cl)cc1` [131550-L2]: 0.326.
Under `N=C(NCCCCCCNC(=N)NC(=N)Nc1ccc(Cl)cc1)NC(=N)Nc1ccc(Cl)cc1` stands 20.8.
With `CC(C)/N=C(N)/N=C(\N)Nc1ccc(Cl)cc1` [131550-L3], the B-score was -1.38.
`Cc1cccc(C)c1NC(=O)C(C)N` (stereo not drawn) had a B-score of 0.0863.
In turn, `CC[C@@H](CO)NC(=O)[C@@H]1C=C2c3cccc4c3c(cn4C)C[C@H]2N(C)C1` [756841-L1] had a B-score of 0.825.
For `CC(=O)Oc1cc2c(s1)CCN([C@H](C(=O)C1CC1)c1ccccc1F)C2`, the B-score is 0.0184.
Next, `CN[C@@H]1[C@@H](O[C@H]2O[C@H](CO)[C@@H](N)[C@H](O)[C@H]2O)O[C@H]2C[C@@H](N)[C@H](O[C@H]3[C@H](O)[C@@H](O)[C@H](N)C[C@@H]3N)O[C@@H]2[C@@H]1O`: -1.36; `O=C(O)c1ccccc1-c1c2cc(I)c(=O)c(I)c-2oc2c(I)c(O)c(I)cc12`: 14.8.
In the case of `N[C@@H]1[C@H]2CN(c3nc4c(cc3F)c(=O)c(C(=O)O)cn4-c3ccc(F)cc3F)C[C@@H]12`, the B-score is -1.05.
Next, `C#C[C@]1(O)CCC2C3CCc4cc(OC)ccc4C3CC[C@@]21C` (stereo partly drawn): -0.0352.
Under `COc1cc2c(cc1OC)C(=O)C(CC1CCN(Cc3ccccc3)CC1)C2` (stereo not drawn) stands -0.41; under `c1ccc2c(c1)Nc1ccccc1S2`, 0.971; under `CC(=O)N[C@@H]1[C@@H](C(O)[C@H](O)CO)O[C@](O)(C(=O)O)C[C@@H]1O` (stereo partly drawn), -1.13.
Next, `Cc1nc(Nc2ncc(C(=O)Nc3c(C)cccc3Cl)s2)cc(N2CCN(CCO)CC2)n1` [756746-L2]: 1.19; `Cc1nc(Nc2ncc(C(=O)Nc3c(C)cccc3Cl)s2)cc(N2CCN(CCO)CC2)n1` [756746-L1]: 8.3; `C[C@H]1O[C@@H](O[C@H]2[C@@H](O)C[C@H](O[C@H]3[C@@H](O)C[C@H](O[C@H]4CC[C@@]5(C)[C@H](CC[C@@H]6[C@@H]5CC[C@]5(C)[C@@H](C7=CC(=O)OC7)CC[C@]65O)C4)O[C@@H]3C)O[C@@H]2C)C[C@H](O)[C@@H]1O`: -0.38.
The compound `CC(=O)Oc1ccccc1C(=O)Nc1ncc([N+](=O)[O-])s1` yielded a B-score of -0.287.
Under `C=C1CC2C(CC[C@]3(C)C(=O)CCC23)[C@@]2(C)C=CC(=O)C=C12` (stereo partly drawn) stands -0.0158; under `C[C@]12CC[C@H](O)CC1=CCC1C2CC[C@]2(C)C(=O)CC[C@@H]12` (stereo partly drawn), 0.449; under `C=C1C[C@@H]2[C@H](CC[C@]3(C)C(=O)CC[C@@H]23)[C@@]2(C)C=CC(=O)C=C12`, 7.82.
Turning to `CCN1CCN(c2cc3c(cc2F)c(=O)c(C(=O)O)cn3C2CC2)CC1`, the B-score is -2.37.
Take `CO/N=C(\C(=O)N[C@@H]1C(=O)N2C(C(=O)O)=C(COC(C)=O)CS[C@H]12)c1csc(N)n1`: the B-score was 2.94.
Next, `N[C@@H](Cc1ccccc1)C(=O)O`: -1.27; `C#CC1(O)CCC2C3CCC4=C/C(=N/O)CCC4C3CCC21CC` (stereo not drawn): -0.44.
Under `CC(C)(O)c1ccccc1CC[C@@H](SCC1(CC(=O)O)CC1)c1cccc(/C=C/c2ccc3ccc(Cl)cc3n2)c1` stands -1.02; under `Oc1c(Cl)cc(Cl)cc1Sc1cc(Cl)cc(Cl)c1O`, -2.1; under `CC(=O)OCC1=C(C(=O)O)N2C(=O)[C@@H](NC(=O)CC#N)[C@H]2SC1`, -1.27.
Next, `CC(=O)OCC1=C(C(=O)O)N2C(=O)[C@@H](NC(=O)Cc3cccs3)[C@H]2SC1`: 4.7.
As to `CC(=O)OCC1=C(C(=O)O)N2C(=O)[C@@H](NC(=O)CSc3ccncc3)[C@H]2SC1`, the B-score is on record as -1.22.
Next, `Cc1cn([C@H]2C[C@H](N=[N+]=[N-])[C@@H](CO)O2)c(=O)[nH]c1=O` [735592-L3]: -1.48; `CC(C)(C)NC(=O)[C@H]1C[C@@H]2CCCC[C@@H]2CN1C[C@@H](O)[C@H](Cc1ccccc1)NC(=O)[C@@H](CC(N)=O)NC(=O)c1ccc2ccccc2n1`: -1.24; `NC[C@@H]1O[C@H](O[C@@H]2[C@@H](CO)OC(O[C@@H]3[C@@H](O)[C@H](N)C[C@H](N)[C@H]3OC3O[C@H](CN)[C@@H](O)[C@H](O)[C@H]3N)[C@@H]2O)[C@H](N)[C@@H](O)[C@@H]1O` (stereo partly drawn): 0.82.
`CC[C@H]1OC(=O)[C@H](C)[C@@H](O[C@H]2C[C@@](C)(OC)[C@@H](O)[C@H](C)O2)[C@H](C)[C@@H](O[C@@H]2O[C@H](C)C[C@H](N(C)C)[C@H]2O)[C@](C)(O)C[C@@H](C)/C(=N\OCOCCOC)[C@H](C)[C@@H](O)[C@]1(C)O` came in with a B-score of 0.27.
Next, `CCC1=C(C)CN(C(=O)NCCc2ccc(S(=O)(=O)NC(=O)N[C@H]3CC[C@H](C)CC3)cc2)C1=O`: 1.92.
Under `CC(C)c1nc(N(C)S(C)(=O)=O)nc(-c2ccc(F)cc2)c1/C=C/[C@@H](O)C[C@@H](O)CC(=O)O` stands 3.13; under `O=C(O)C[C@H](O)C[C@H](O)/C=C/c1c(C2CC2)nc2ccccc2c1-c1ccc(F)cc1`, -0.609.
Under `COCc1c(C(C)C)nc(C(C)C)c(/C=C/[C@@H](O)C[C@@H](O)CC(=O)O)c1-c1ccc(F)cc1` stands 13.3; under `CC[N+](CC)(CC)CCOc1cccc(OCC[N+](CC)(CC)CC)c1OCC[N+](CC)(CC)CC`, 5.36.
The compound `CC(C)NC[C@H](O)COc1cccc2ccccc12` showed a B-score of -4.66.
Next, `CC(C)NCC(O)COc1cccc2ccccc12` (stereo not drawn): 0.797; `CC(Cc1ccccc1)(NC(=O)CN)c1ccccc1` (stereo not drawn): 1.27; `CC[C@H]1CN2CCC1C[C@@H]2[C@@H](O)c1ccnc2ccc(OC)cc12` (stereo partly drawn): 0.0568.
Next, `CCCCC1(COC(=O)CCC(=O)O)C(=O)N(c2ccccc2)N(c2ccccc2)C1=O`: -1.04; `O=C1CC[C@@H](N2C(=O)c3ccccc3C2=O)C(=O)N1`: -1.22.
